Results on six compounds are retold here after PubChem BioAssay (EPA / NIEHS).

Results filed as inconclusive are left out. The source made the active and inactive calls. How the source made its calls, unless noted: active means hit-call score of the fitted dose curve at least 0.9, where 1 is the maximum; inconclusive means response in the unintended direction; inactive means score below 0.9.

A short description of assay [1]: ATG_TAL_CIS: Attagene CIS-FACTORIAL HepG2 Assay for human TAL Basal Promoter (AID 2282966; active means hit-call score of the fitted dose curve at least 0.9, where 1 is the maximum; inactive means score below 0.9;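 further: background control endpoint measuring basal TAL promoter reporter mRNA not a specific factor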). The note with it: HepG2 Attagene cis-factorial TAL promoter reporter; actives raise or lower the signal. The procedure, abridged:
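Steps: transfect HepG2 with multiple reporter transcription units; dose 24 h; isolate RNA, reverse-transcribe, PCR-amplify, label with 6-FAM, digest with HpaI; resolve by capillary electrophoresis. Bidirectional fitting against DMSO baseline.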

Assay [2] can be described thus: ATG_TGFb_CIS: Attagene CIS-FACTORIAL HepG2 Assay for human Transforming Growth Factor (TGF) (AID 2282967; active means hit-call score of the fitted dose curve at least 0.9, where 1 is the maximum; inactive means score below 0.9). As to conditions: HepG2 Attagene CIS TGFb reporter, mRNA transcription; actives raise or lower the signal. The procedure, abridged: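 After a 24-hour incubation with compound, transfected HepG2 cells were lysed for RNA; reporter cDNA was amplified, fluorescently end-labeled and separated by CE. DMSO served as baseline for bidirectional fits.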

Assay [3] is described as follows: ATG_VDRE_CIS: Attagene CIS-FACTORIAL HepG2 Assay for human Vitamin D Receptor Element (VDRE) (AID 2282968; active means hit-call score of the fitted dose curve at least 0.9, where 1 is the maximum; inactive means score below 0.9). The note with it: HepG2 VDRE cis-reporter transcription, actives raise or lower the signal. A digest of the protocol: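 Reporter mRNA induction, quantified by capillary electrophoresis of fluorescently labelled RT-PCR products, was read 24 h after dosing HepG2 cells carrying transiently transfected cis-regulated reporter units; gain or loss relative to DMSO.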

The target in assay [4] is Estrogen receptor (Homo sapiens) (UniProt P03372). The experiment in a line: ATG_ERa_TRANS: Attagene TRANS-FACTORIAL HepG2 Assay for human Estrogen Receptor alpha (ERa) (AID 2282970). As to conditions: HepG2 Attagene TRANS ERa GAL4 reporter, mRNA. A digest of the protocol:
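Multiplexed cell-based reporter format in HepG2: chimeric ERa-Gal4 protein drives GAL4-UAS reporter transcription. Fluorescent reporter mRNA quantified by capillary electrophoresis 24 hours after dosing; endpoint fitted as signal gain against DMSO.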

For assay [5], the target named is Steroid hormone receptor ERR1 (Homo sapiens) (UniProt P11474). The experiment in a line: ATG_ERRa_TRANS: Attagene TRANS-FACTORIAL HepG2 Assay for human Estrogen-Related Receptor alpha (ERRa) (AID 2282971). As to conditions: HepG2 Attagene TRANS reporter, ERRa transactivation. A digest of the protocol: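 Signal gain relative to DMSO for an ERRa-Gal4 chimeric receptor, read as reporter mRNA by RT-PCR/capillary electrophoresis. Human HepG2 liver cells, transient multiplex reporter transfection, 24 h chemical exposure.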
Sequence of Steroid hormone receptor ERR1 (Homo sapiens) (P11474 whole entry, looked up, the tested form may be a part): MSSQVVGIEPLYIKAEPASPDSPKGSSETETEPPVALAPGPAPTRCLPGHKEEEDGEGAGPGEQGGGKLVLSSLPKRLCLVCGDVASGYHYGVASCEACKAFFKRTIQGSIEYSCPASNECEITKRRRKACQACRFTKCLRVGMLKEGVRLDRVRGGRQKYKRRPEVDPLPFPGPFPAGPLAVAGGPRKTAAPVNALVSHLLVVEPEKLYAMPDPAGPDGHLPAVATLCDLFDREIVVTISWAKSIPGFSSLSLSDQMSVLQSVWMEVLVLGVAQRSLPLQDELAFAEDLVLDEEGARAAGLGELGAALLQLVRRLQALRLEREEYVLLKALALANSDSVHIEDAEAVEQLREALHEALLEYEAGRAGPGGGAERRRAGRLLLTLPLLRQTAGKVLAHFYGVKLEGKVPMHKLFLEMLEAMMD

Assay [6] deals with X-box-binding protein 1 (Homo sapiens) (UniProt P17861). The experiment in a line: ATG_Xbp1_CIS: Attagene CIS-FACTORIAL HepG2 Assay for human X-box Binding Protein 1 (XBP1) (AID 2282972; active means hit-call score of the fitted dose curve at least 0.9, where 1 is the maximum; inactive means score below 0.9). The note with it: HepG2 XBP1 cis-element reporter, Attagene multiplex; actives raise or lower the signal. A digest of the protocol: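 Fluorescence-labelled cDNA fragments from reporter transcripts, separated by capillary electrophoresis, give the signal. Source: HepG2 cells transfected with promoter-driven reporter units, harvested 24 h post-dose. DMSO served as reference for bidirectional curve fitting.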
Sequence of X-box-binding protein 1 (Homo sapiens) (P17861 whole entry, looked up, the tested form may be a part): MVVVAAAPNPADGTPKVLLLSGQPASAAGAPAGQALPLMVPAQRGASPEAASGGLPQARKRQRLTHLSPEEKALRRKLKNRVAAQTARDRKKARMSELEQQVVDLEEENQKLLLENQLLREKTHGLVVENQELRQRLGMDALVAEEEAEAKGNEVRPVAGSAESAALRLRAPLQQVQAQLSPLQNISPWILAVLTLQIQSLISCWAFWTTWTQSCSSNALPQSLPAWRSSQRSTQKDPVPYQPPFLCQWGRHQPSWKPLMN

A short description of assay [7]: ATG_M_19_TRANS: Attagene TRANS-FACTORIAL HepG2 Assay for M19 Transcription Factor (Internal Marker) (AID 2282974). As to conditions: HepG2 Attagene TRANS-FACTORIAL M19 internal marker reporter. The procedure, abridged:
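HepG2 transiently transfected with GAL4-UAS multiplex reporter constructs, exposed 24 h; reporter RNA quantified by RT-PCR, 6-FAM labeling, HpaI digestion and capillary electrophoresis; internal background marker fitted upward versus DMSO.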

The target in assay [8] is Estrogen-related receptor gamma (Homo sapiens) (UniProt P62508). The experiment in a line: ATG_ERRg_TRANS: Attagene TRANS-FACTORIAL HepG2 Assay for human Estrogen-Related Receptor gamma (ERRg) (AID 2282977).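 Further: hits increase reporter signal over DMSO so potencies reflect activators.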 The note with it: HepG2 Attagene TRANS reporter, ERRg transactivation. A digest of the protocol: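 HepG2 cells transiently transfected with multiplexed GAL4-UAS reporter units driven by chimeric NR-Gal4 proteins; 24 h exposure. Reporter mRNA quantified by RT-PCR, fluorescent labelling, HpaI digestion and capillary electrophoresis; gain of signal vs DMSO.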

Assay [9] deals with Glucocorticoid receptor (Homo sapiens) (UniProt P04150). The experiment in a line: ATG_GR_TRANS: Attagene TRANS-FACTORIAL HepG2 Assay for human Glucocorticoid Receptor (GR) (AID 2282978).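 Further: activators score as hits since higher reporter transcript over DMSO is fitted.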 The note with it: HepG2 Attagene TRANS GR reporter, mRNA transcription. The procedure, abridged: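 HepG2 cells transiently transfected with GAL4-UAS reporter units and exogenous GR-Gal4 chimera, dosed 24 h. Reporter mRNA by RT-PCR, FAM labeling, HpaI digest and capillary electrophoresis; gain-of-signal fit versus DMSO.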
Sequence of Glucocorticoid receptor (Homo sapiens) (P04150 whole entry, looked up, the tested form may be a part): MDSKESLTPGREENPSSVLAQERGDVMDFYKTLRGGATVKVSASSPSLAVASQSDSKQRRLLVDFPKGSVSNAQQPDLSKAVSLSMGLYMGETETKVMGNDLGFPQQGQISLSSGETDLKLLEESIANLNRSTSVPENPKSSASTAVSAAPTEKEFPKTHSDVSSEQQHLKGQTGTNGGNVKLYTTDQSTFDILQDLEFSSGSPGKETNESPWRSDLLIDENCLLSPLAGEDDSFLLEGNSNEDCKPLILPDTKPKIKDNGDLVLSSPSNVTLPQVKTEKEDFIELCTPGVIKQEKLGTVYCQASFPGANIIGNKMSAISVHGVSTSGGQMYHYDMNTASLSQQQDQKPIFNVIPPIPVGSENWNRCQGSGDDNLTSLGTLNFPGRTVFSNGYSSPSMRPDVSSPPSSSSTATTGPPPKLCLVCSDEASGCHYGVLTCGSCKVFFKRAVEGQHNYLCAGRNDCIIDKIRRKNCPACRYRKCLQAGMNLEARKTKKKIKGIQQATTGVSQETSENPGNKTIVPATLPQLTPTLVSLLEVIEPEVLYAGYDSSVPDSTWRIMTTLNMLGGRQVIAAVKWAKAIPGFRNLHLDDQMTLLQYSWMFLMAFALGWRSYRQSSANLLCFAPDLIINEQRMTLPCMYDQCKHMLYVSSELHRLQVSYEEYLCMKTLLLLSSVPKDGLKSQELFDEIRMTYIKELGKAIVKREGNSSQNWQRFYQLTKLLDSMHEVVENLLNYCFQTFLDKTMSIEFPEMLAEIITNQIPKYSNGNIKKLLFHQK

In assay [10] the target is Oxysterols receptor LXR-alpha (Homo sapiens) (UniProt Q13133). Description: ATG_LXRa_TRANS: Attagene TRANS-FACTORIAL HepG2 Assay for human Liver X Receptor alpha (LXRa) (AID 2282980). The note with it: HepG2 Attagene TRANS reporter, LXRa transactivation. The procedure, abridged: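 In this multiplexed TRANS system, compounds act on HepG2 cells carrying GAL4-UAS reporter units and a receptor-GAL4 fusion for 24 h. Induced reporter RNA is amplified, fluorescently labelled and sized by capillary electrophoresis, with DMSO as baseline.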
Sequence of Oxysterols receptor LXR-alpha (Homo sapiens) (Q13133 whole entry, looked up, the tested form may be a part): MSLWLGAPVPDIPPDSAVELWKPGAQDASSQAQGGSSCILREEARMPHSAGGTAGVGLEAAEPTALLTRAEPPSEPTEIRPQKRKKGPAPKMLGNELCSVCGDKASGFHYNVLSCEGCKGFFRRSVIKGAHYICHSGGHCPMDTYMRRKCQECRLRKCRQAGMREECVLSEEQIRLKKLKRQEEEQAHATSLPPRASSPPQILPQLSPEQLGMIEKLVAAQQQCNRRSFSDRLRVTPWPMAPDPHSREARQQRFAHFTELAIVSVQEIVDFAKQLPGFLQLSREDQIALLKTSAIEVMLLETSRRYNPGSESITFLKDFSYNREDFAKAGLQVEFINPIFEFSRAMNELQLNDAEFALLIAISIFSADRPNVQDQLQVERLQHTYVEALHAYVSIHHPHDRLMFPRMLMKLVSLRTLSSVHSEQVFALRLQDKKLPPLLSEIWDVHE

The target in assay [11] is Hepatocyte nuclear factor 4-alpha (Homo sapiens) (UniProt P41235). Description: ATG_HNF4a_TRANS: Attagene TRANS-FACTORIAL HepG2 Assay for human Hepatocyte Nuclear Factor 4 alpha (HNF4a) (AID 2282982). The note with it: HepG2 HNF4a transactivation reporter, mRNA readout. The procedure, abridged: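 Readout is fluorescent reporter-transcript fragments resolved by capillary electrophoresis after RT-PCR from HepG2 cells dosed for 24 h. Cells carried transfected GAL4-UAS reporter constructs measuring exogenous NR-GAL4 chimera activity; DMSO served as baseline.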
Sequence of Hepatocyte nuclear factor 4-alpha (Homo sapiens) (P41235 whole entry, looked up, the tested form may be a part): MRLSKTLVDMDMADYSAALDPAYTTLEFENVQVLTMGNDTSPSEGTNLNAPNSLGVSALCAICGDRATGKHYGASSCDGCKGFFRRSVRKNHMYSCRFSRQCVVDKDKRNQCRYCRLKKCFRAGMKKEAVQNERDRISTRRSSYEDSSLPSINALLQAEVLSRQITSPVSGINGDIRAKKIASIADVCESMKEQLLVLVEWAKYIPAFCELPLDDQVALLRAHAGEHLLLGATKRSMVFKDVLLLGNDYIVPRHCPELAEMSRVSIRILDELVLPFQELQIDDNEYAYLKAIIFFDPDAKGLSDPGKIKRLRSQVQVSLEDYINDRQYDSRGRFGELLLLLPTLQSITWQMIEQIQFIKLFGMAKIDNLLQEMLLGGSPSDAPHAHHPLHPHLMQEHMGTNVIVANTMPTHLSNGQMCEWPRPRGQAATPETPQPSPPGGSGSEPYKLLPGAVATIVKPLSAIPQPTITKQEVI

Assay [12] addresses Transcriptional activator Myb (Homo sapiens) (UniProt P10242). Description: ATG_Myb_CIS: Attagene CIS-FACTORIAL HepG2 Assay for human Myeloblastosis (Myb) Proto-Oncogene Transcription Factor (AID 2282986; active means hit-call score of the fitted dose curve at least 0.9, where 1 is the maximum; inactive means score below 0.9). As to conditions: HepG2 Attagene CIS-FACTORIAL Myb reporter transcription; actives raise or lower the signal. A digest of the protocol: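 Transiently transfected HepG2 cells carrying a multiplexed cis-promoter reporter set report endogenous Myb activity after 24 h compound exposure. Reporter mRNA is read by RT-PCR with capillary electrophoresis of fluorescent products, fitted bidirectionally against DMSO.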

For assay [13], the target named is Nuclear respiratory factor 1 (Homo sapiens) (UniProt Q16656). Description: ATG_NRF1_CIS: Attagene CIS-FACTORIAL HepG2 Assay for human Nuclear Respiratory Factor 1 (NRF1) Orphan Gene (AID 2282987; active means hit-call score of the fitted dose curve at least 0.9, where 1 is the maximum; inactive means score below 0.9). As to conditions: HepG2 NRF1 cis-element reporter, Attagene multiplex; actives raise or lower the signal. A digest of the protocol: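 HepG2 cells transiently transfected with multiple cis-regulated reporter units, exposed 24 h. Reporter mRNAs measured by RT-PCR, fluorescent labelling, HpaI digestion and capillary electrophoresis; bidirectional fitting against DMSO.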
Sequence of Nuclear respiratory factor 1 (Homo sapiens) (Q16656 whole entry, looked up): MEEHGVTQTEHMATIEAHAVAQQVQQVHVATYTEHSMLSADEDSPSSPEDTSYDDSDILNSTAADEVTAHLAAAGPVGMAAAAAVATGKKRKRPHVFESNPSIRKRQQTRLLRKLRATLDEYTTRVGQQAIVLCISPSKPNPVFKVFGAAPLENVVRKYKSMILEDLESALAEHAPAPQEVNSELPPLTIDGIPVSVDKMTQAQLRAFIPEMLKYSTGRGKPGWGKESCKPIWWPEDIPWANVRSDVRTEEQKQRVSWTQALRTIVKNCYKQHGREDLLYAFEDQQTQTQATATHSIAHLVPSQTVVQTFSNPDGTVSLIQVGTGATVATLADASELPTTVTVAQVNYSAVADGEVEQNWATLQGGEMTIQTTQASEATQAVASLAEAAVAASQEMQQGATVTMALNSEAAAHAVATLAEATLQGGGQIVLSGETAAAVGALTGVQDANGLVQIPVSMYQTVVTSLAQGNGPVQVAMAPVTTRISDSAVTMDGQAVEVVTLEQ

A short description of assay [14]: ATG_M_32_TRANS: Attagene TRANS-FACTORIAL HepG2 Assay for M32 Transcription Factor (Internal Marker) (AID 2282984).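 Further: transcript level of a background control reporter unit measured by RT-PCR and capillary electrophoresis.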 The note with it: HepG2 Attagene TRANS M32 internal marker reporter. A digest of the protocol:
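Measures reporter mRNA induction in human HepG2 liver cells after 24 h chemical treatment. Transcripts from transiently transfected GAL4-UAS reporter units are amplified, fluorescently labelled and sized by capillary electrophoresis; gain of signal relative to DMSO.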

The target of assay [15] is Oxysterols receptor LXR-beta (Homo sapiens) (UniProt P55055). Description: ATG_LXRb_TRANS: Attagene TRANS-FACTORIAL HepG2 Assay for human Liver X Receptor beta (LXRb) (AID 2282981). As to conditions: HepG2 Attagene TRANS GAL4-LXRb reporter, mRNA. A digest of the protocol:
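Transient transfection HepG2 (multiplexed RTUs, GAL4-UAS); NR-Gal4 chimera; 24 h exposure; RNA → RT-PCR → 6-FAM primer extension → HpaI → CE; increase vs DMSO.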

Assay [16] in a line: ATG_M_06_TRANS: Attagene TRANS-FACTORIAL HepG2 Assay for M06 Transcription Factor (Internal Marker) (AID 2282983).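 Further: reporter transcript level by RT-PCR then capillary electrophoresis fluorescence.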 As to conditions: HepG2 Attagene TRANS M06 internal marker reporter. A digest of the protocol:
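Internal-marker background readout from a multiplexed TRANS reporter system in HepG2; 24 h dosing; mRNA induction quantified by RT-PCR plus capillary electrophoresis fluorescence; DMSO as negative control and baseline.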

The target in assay [17] is Nuclear receptor subfamily 4 group A member 2 (Homo sapiens) (UniProt P43354). Description: ATG_NURR1_TRANS: Attagene TRANS-FACTORIAL HepG2 Assay for human Nuclear Receptor Related Protein 1 (NURR1) (AID 2282985). The note with it: HepG2 Attagene TRANS reporter, mRNA readout. A digest of the protocol: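 Transient transfection of HepG2, human liver cells, with multiple GAL4-UAS reporter transcription units. Cells dosed 24 h, RNA isolated, reverse-transcribed, PCR-amplified, FAM-labelled, HpaI-digested, sized by capillary electrophoresis. DMSO served as negative control.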
Sequence of Nuclear receptor subfamily 4 group A member 2 (Homo sapiens) (P43354 whole entry, looked up, the tested form may be a part): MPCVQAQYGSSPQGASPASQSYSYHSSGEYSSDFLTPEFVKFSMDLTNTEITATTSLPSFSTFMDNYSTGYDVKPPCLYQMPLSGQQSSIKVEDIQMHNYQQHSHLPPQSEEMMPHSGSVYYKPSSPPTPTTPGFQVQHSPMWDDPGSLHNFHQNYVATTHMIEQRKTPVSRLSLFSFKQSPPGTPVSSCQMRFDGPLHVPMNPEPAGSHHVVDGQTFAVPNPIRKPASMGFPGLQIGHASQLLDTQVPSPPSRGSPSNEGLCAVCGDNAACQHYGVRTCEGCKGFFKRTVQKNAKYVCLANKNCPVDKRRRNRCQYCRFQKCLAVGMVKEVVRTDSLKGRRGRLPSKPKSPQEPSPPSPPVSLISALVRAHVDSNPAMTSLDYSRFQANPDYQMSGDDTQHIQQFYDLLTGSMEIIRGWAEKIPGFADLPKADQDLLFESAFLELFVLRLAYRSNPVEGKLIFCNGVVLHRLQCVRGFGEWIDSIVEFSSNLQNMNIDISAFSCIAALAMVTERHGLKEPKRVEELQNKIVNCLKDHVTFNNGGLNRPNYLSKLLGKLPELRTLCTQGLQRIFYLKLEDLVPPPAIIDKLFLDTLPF

Assay [18] has as its target Bile acid receptor (Homo sapiens) (UniProt Q96RI1). Description: ATG_FXR_TRANS: Attagene TRANS-FACTORIAL HepG2 Assay for Farnesoid X Receptor (FXR) (AID 2282979).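 Further: hits raise reporter mRNA above DMSO so AC50 marks FXR activation.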 As to conditions: HepG2 Attagene TRANS FXR-GAL4 reporter transcription. The procedure, abridged:
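After 24 h chemical treatment of transfected HepG2 cells, GAL4-UAS reporter transcripts driven by an exogenous FXR-GAL4 fusion were measured by RT-PCR and capillary electrophoresis. Increases over DMSO were fitted.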

Sequence of Estrogen receptor (Homo sapiens) (P03372 whole entry, looked up, the tested form may be a part): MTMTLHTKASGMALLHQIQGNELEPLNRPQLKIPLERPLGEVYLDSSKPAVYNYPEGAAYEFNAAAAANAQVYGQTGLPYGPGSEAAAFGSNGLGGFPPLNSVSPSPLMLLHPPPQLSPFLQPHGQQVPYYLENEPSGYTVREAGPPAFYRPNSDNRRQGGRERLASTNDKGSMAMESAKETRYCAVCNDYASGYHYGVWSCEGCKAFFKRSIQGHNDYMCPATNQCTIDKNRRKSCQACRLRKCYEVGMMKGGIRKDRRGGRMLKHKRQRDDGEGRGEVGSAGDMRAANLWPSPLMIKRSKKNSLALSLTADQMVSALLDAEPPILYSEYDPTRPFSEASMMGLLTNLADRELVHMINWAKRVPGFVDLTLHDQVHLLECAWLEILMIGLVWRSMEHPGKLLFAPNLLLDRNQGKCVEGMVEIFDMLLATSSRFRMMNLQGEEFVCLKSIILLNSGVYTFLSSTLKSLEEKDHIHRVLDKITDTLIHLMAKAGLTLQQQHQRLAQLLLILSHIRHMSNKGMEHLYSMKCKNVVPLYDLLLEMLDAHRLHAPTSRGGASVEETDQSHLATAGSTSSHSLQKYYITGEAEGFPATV
Sequence of Transcriptional activator Myb (Homo sapiens) (P10242 whole entry, looked up): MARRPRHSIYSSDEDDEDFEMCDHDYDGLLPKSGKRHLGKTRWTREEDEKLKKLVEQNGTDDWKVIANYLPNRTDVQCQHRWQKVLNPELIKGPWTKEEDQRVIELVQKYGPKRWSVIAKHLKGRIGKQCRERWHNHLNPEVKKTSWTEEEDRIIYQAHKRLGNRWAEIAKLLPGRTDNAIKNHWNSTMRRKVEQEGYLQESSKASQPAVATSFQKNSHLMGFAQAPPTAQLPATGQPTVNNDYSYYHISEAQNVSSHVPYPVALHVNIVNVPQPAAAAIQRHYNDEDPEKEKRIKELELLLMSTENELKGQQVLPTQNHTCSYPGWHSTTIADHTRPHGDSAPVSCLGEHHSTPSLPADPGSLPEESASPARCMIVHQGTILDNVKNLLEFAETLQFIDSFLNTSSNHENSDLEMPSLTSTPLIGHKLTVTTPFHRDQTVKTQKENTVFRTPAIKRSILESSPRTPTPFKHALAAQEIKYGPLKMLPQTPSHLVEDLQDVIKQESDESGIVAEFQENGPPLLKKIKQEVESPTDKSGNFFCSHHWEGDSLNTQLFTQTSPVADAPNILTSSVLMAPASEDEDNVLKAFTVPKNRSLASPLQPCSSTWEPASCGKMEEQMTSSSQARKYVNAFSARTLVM

For the compound `NCCOCCO`, the outcome in [1], in assay [2], in assay [3], in assay [4], in assay [5] and in assay [6] was inactive. The compound was classed as inactive in assay [7], in assay [8], in assay [9], in assay [10], in assay [11] and in assay [12]. Also, in assay [13], the call was inactive.
Consider `CC1(C)C(=O)N(Br)C(=O)N1Cl`, for which the outcome in [1], in assay [2], in assay [3], in assay [5], in assay [6] and in [7] was inactive. Moreover, the result in assay [11], in assay [14], in assay [12] and in assay [13] was inactive.
Consider `CC1(C)[C@H](C(=O)OCc2cccc(Oc3ccccc3)c2)[C@@H]1C=C(Cl)Cl`, for which the outcome in assay [1], in [2], in assay [3], in assay [4], in [6] and in assay [9] was inactive. For the same compound, the compound was classed as inactive in [15], in assay [11], in [16], in [14], in assay [17] and in assay [12]. In addition, the compound was classed as inactive in [13].
Take `OCCOCCOCCOCCO`: the outcome in assay [1], in [2], in assay [3], in assay [4], in assay [6] and in assay [10] was inactive. The call in [11], in [16], in [14], in assay [17] and in [13] was inactive.
One may read the AC50 as the concentration at which the activity in the assay is half-maximal. In the case of `C[C@]12CC[C@H]3[C@@H](CCC4=CC(=O)CC[C@@]43C)[C@@H]1CC[C@@H]2C(=O)CO`, the result in [1], in [2], in assay [6], in assay [10], in [15] and in [16] was inactive. Moreover, the compound was called inactive in assay [14], in [17], in assay [12] and in assay [13]. Also, the AC50 in assay [3] was 5.34 µM (active); in assay [4], 1.78 µM (active); in assay [9] it was 6.33 µM (active).
For the compound `Nc1cc([N+](=O)[O-])ccc1Cl`, the compound was classed as inactive in assay [1], in assay [2], in assay [3], in assay [5], in [6] and in assay [9]. Moreover, the outcome in [18], in [14] and in assay [13] was inactive.
